Experimental findings from publication PMC11574364 are described below.

Targets include IGF2BP2(1-2) (Homo sapiens, UniProt Q9Y6M1); FXR1(1-2) (Homo sapiens, UniProt P51114); RBPMS (Homo sapiens, UniProt Q93062); RBMXL3 (Homo sapiens, UniProt Q8N7X1); ROD1(3-4) (Homo sapiens, UniProt O95758); snRNP 70 (Homo sapiens, UniProt P08621); SRRP35 (Homo sapiens, UniProt Q8WXF0); RDBP (Homo sapiens, UniProt P18615).
What all share (experiment): protein domain microarray probed with biotinylated miRNA; Domain array: 20 mM Tris-HCl pH 7.4, 200 mM KCl, 0.2 mM EDTA, 0.05% NP40, 2 ug/ul heparin, overnight 4 C. ORF array: PBS pH 7.0 with RNase inhibitor, 100 ng RNA; high values mean tight binding
Common to all, as to details: ssRNA

The next experiment deals with T1, STAU2(4) (Homo sapiens, UniProt Q9NUL3).
T1 sequence: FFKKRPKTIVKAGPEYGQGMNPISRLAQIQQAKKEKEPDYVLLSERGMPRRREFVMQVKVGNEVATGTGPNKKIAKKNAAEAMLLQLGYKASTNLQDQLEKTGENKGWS

A further experiment addresses T2, RBM19(1) (Homo sapiens, UniProt Q9Y4C8).
T2 sequence: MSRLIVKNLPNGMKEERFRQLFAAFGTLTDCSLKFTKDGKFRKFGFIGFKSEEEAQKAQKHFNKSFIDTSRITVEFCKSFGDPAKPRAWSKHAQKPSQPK

Another experiment addresses T3, RBM11 (Homo sapiens, UniProt P57052).
T3 sequence: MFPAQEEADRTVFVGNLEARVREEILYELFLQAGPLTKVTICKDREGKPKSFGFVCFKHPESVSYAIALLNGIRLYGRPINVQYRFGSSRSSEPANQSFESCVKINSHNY

The next experiment addresses T4, RAVER1 (Homo sapiens, UniProt Q8IY67).
T4 sequence: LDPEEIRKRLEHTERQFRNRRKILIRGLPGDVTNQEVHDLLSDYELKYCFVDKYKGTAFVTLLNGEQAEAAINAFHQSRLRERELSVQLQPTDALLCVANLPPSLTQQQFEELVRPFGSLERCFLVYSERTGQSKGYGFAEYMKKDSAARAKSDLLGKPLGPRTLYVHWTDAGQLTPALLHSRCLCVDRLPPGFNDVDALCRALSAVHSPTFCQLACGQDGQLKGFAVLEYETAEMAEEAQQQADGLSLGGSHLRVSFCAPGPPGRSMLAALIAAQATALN

In another experiment the target is T5, REXON (Homo sapiens, UniProt Q96IC2).
T5 sequence: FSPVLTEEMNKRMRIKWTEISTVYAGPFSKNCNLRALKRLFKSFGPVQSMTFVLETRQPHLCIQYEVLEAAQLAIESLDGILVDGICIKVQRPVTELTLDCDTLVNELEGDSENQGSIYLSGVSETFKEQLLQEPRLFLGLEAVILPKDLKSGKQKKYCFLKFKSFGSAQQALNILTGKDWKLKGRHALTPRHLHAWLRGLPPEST

A further experiment has as its target T6, TRA2B (Homo sapiens, UniProt P62995).
T6 sequence: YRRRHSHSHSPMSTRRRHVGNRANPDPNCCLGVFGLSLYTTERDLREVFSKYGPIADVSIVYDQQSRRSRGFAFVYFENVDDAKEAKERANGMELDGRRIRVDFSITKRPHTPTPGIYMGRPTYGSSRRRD

The next experiment concerns the target T7, SFRS12 (Homo sapiens, UniProt Q8WXA9).
T7 sequence: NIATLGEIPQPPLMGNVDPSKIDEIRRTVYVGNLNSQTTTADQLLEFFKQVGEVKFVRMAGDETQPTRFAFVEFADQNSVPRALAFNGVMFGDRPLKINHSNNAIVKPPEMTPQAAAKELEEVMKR

A further experiment deals with T8, PSPC1 (Homo sapiens, UniProt Q8WXF1).
T8 sequence: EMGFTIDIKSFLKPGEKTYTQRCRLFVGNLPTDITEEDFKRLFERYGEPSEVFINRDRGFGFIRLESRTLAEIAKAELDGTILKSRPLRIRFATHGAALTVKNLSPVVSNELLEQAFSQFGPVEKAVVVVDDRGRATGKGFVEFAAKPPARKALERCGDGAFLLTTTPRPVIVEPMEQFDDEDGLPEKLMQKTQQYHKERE

In another experiment the target is T9, TDRD10 (Homo sapiens, UniProt Q5VZ19).
T9 sequence: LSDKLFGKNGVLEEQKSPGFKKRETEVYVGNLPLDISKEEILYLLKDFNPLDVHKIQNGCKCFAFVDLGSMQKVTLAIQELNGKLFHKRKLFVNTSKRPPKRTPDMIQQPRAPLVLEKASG

In the next experiment the target is T10, MASK-BP3 (Homo sapiens, UniProt Q8IWZ3).
T10 sequence: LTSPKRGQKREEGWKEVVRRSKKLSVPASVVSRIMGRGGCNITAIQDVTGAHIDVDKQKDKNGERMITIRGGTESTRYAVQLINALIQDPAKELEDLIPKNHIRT

For the next experiment, the target named is T11, TRA2A (Homo sapiens, UniProt Q13595).
T11 sequence: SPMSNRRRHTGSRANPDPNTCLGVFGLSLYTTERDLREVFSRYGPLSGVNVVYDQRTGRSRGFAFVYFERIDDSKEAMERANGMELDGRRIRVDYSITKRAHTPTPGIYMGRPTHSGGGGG

For a further experiment, the target named is T12, SFRS7 (Homo sapiens, UniProt Q16629).
T12 sequence: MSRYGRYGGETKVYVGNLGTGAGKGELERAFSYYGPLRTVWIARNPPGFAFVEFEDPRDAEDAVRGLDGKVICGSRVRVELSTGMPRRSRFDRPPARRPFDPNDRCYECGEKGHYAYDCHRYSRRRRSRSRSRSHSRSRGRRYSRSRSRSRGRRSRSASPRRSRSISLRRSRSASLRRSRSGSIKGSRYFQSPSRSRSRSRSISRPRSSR

RBPMS, sequence (Q93062 1-125): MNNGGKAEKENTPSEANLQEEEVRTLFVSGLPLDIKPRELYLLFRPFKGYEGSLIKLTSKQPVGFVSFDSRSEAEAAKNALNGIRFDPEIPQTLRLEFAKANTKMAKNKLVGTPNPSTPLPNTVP
SRRP35, sequence (Q8WXF0 1-120): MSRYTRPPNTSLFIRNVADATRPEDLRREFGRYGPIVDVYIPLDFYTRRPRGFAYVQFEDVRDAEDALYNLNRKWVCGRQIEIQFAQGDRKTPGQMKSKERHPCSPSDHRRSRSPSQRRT
RBMXL3, sequence (Q8N7X1 1-110): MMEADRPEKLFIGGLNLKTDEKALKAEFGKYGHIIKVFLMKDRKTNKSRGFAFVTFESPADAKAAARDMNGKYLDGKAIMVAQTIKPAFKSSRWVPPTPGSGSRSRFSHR
snRNP 70, sequence (P08621 80-205): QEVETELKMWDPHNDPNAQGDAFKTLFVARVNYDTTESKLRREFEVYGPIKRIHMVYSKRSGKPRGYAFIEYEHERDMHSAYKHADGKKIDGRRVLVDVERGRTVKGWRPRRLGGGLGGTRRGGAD
IGF2BP2(1-2), sequence (Q9Y6M1 176-362): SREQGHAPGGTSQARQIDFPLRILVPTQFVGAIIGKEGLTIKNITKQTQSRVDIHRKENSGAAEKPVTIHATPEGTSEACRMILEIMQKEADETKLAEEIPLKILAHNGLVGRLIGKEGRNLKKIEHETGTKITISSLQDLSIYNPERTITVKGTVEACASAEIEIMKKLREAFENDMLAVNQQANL
ROD1(3-4), sequence (O95758 340-552): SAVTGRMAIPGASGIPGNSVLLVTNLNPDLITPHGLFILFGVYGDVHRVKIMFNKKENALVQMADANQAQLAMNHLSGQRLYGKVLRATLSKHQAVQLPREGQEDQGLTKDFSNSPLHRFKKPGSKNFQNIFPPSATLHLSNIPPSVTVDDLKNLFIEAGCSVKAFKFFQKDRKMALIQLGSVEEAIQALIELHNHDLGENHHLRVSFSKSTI
FXR1(1-2), sequence (P51114 201-372): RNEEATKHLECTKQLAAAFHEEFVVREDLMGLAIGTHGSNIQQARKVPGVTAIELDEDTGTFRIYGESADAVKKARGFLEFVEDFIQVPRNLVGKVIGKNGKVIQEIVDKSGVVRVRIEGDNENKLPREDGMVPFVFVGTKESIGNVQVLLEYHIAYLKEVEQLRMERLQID
RDBP, sequence (P18615 240-355): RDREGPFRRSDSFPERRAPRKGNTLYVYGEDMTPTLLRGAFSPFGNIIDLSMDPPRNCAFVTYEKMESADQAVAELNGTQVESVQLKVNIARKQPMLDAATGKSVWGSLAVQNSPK

On to UGAGGUAGUAGGUUGUGUGGUU, for which the binding signal with STAU2(4) is 275.8 ± 2.53 fluorescence intensity; with RBM19(1), 592 ± 96.6 fluorescence intensity; with RBM11, 26.6 ± 2.58 fluorescence intensity; in the experiment with RAVER1, 22.3 ± 5.17 fluorescence intensity; with REXON, 198.5 ± 0.0919 fluorescence intensity; with IGF2BP2(1-2), 31.4 ± 2.92 fluorescence intensity. Further, the binding signal with FXR1(1-2) stood at 436 ± 32.2 fluorescence intensity; with RBPMS, 168 ± 4.32 fluorescence intensity; with TRA2B it was 748 ± 54 fluorescence intensity; in the experiment with SFRS12, 314 ± 21.7 fluorescence intensity; with RBMXL3 it was 1280 ± 38.3 fluorescence intensity; with ROD1(3-4), 569 ± 20.9 fluorescence intensity. For the same sequence, the binding signal was 84.7 ± 9.68 fluorescence intensity with PSPC1; 210 ± 41.3 fluorescence intensity in the experiment with TDRD10; 131 ± 1.63 fluorescence intensity with MASK-BP3; 341 ± 41.5 fluorescence intensity in the experiment with TRA2A; 1968 ± 10.4 fluorescence intensity in the experiment with SFRS7; 1170 ± 58.7 fluorescence intensity with snRNP 70. The binding signal with SRRP35 worked out at 643.6 ± 5.9 fluorescence intensity; with RDBP, 78.9 ± 4.14 fluorescence intensity.

As for UGAGGUAGUAGGUUGUAUGGUU, the binding signal with STAU2(4) came out at 168 ± 2.52 fluorescence intensity; with RBM19(1), 519 ± 35.8 fluorescence intensity; with RBM11 it was 36.7 ± 5.74 fluorescence intensity; in the experiment with RAVER1 it was 26.62 ± 0.0495 fluorescence intensity; in the experiment with REXON, 102 ± 6.23 fluorescence intensity; in the experiment with IGF2BP2(1-2), 26.07 ± 0.24 fluorescence intensity. Besides, the binding signal with FXR1(1-2) worked out at 95 ± 11.4 fluorescence intensity; in the experiment with RBPMS it was 145 ± 43.8 fluorescence intensity; with TRA2B it was 1050 ± 32.8 fluorescence intensity; with SFRS12, 264 ± 26.8 fluorescence intensity; with RBMXL3, 1320 ± 44.2 fluorescence intensity; in the experiment with ROD1(3-4) it was 385 ± 82.6 fluorescence intensity. The binding signal came to 26.1 ± 0.75 fluorescence intensity with PSPC1; 161 ± 58.1 fluorescence intensity with TDRD10; 71.6 ± 1.19 fluorescence intensity in the experiment with MASK-BP3; 311 ± 4.77 fluorescence intensity with TRA2A; 2173 ± 16.3 fluorescence intensity in the experiment with SFRS7; 1010 ± 40.3 fluorescence intensity with snRNP 70. The binding signal was 570 ± 27.1 fluorescence intensity with SRRP35 and 52.2 ± 3.22 fluorescence intensity with RDBP.

Consider UAGCUUAUCAGACUGAUGUUGA, for which the binding signal with RBM19(1) came out at 37.3 ± 6.15 fluorescence intensity; with FXR1(1-2), 31.1 ± 0.919 fluorescence intensity; in the experiment with SFRS12, 30.2 ± 10.4 fluorescence intensity; with RBMXL3, 308 ± 16.9 fluorescence intensity; in the experiment with ROD1(3-4), 94.4 ± 48.7 fluorescence intensity; with SFRS7 it was 1190 ± 28.1 fluorescence intensity. Also, the binding signal was 44 ± 10.4 fluorescence intensity in the experiment with snRNP 70, 54.02 ± 0.29 fluorescence intensity in the experiment with SRRP35 and 20.3 ± 0.262 fluorescence intensity with RDBP.

For the sequence CAGUGCAAUGAUGAAAGGGCAU, the binding signal with STAU2(4) was 92.53 ± 0.0283 fluorescence intensity; with RBM19(1), 249 ± 33.6 fluorescence intensity; in the experiment with RBM11, 25.7 ± 8.53 fluorescence intensity; in the experiment with REXON, 88.4 ± 1.34 fluorescence intensity; with IGF2BP2(1-2) it was 24.1 ± 3.02 fluorescence intensity; with FXR1(1-2), 111.8 ± 0.544 fluorescence intensity. The binding signal with RBPMS was 844 ± 72.7 fluorescence intensity; with TRA2B, 656 ± 15.9 fluorescence intensity; with SFRS12, 243 ± 4.09 fluorescence intensity; in the experiment with RBMXL3 it was 1130 ± 24.3 fluorescence intensity; in the experiment with ROD1(3-4) it was 241 ± 7.52 fluorescence intensity; with TDRD10, 33.1 ± 2.64 fluorescence intensity. In addition, the binding signal worked out at 42.16 ± 0.219 fluorescence intensity with MASK-BP3; 126 ± 1.75 fluorescence intensity with TRA2A; 2185 ± 2.91 fluorescence intensity with SFRS7; 453 ± 34.9 fluorescence intensity with snRNP 70; 882 ± 24.2 fluorescence intensity with SRRP35; 43.1 ± 3.73 fluorescence intensity with RDBP.

Regarding UGAGGUAGUAGGUUGUAUAGUU, the binding signal was 31.34 ± 0.269 fluorescence intensity in the experiment with STAU2(4); 132 ± 21 fluorescence intensity in the experiment with RBM19(1); 21.1 ± 4.28 fluorescence intensity with RAVER1; 30.1 ± 0.375 fluorescence intensity with REXON; 34.3 ± 0.7 fluorescence intensity in the experiment with FXR1(1-2); 63.4 ± 5.39 fluorescence intensity in the experiment with RBPMS. Further, the binding signal was determined as 97.2 ± 22.2 fluorescence intensity with TRA2B; 44.9 ± 2.62 fluorescence intensity with SFRS12; 500 ± 52.7 fluorescence intensity with RBMXL3; 92.7 ± 10.2 fluorescence intensity in the experiment with ROD1(3-4); 26.2 ± 1.21 fluorescence intensity with MASK-BP3; 25 ± 0.552 fluorescence intensity with TRA2A. Further, the binding signal with SFRS7 was found to be 896.5 ± 2.67 fluorescence intensity; in the experiment with snRNP 70, 179 ± 52.5 fluorescence intensity; in the experiment with SRRP35, 206 ± 15.3 fluorescence intensity; in the experiment with RDBP, 25 ± 1.67 fluorescence intensity.

For AGAGGUAGUAGGUUGCAUAGUU, the binding signal with STAU2(4) is 100.36 ± 0.0283 fluorescence intensity; in the experiment with RBM19(1), 400 ± 17.2 fluorescence intensity; with RBM11, 28 ± 4.14 fluorescence intensity; with REXON it was 106 ± 7.17 fluorescence intensity; in the experiment with IGF2BP2(1-2), 23 ± 1.49 fluorescence intensity; in the experiment with FXR1(1-2), 46.8 ± 0.523 fluorescence intensity. Moreover, the binding signal amounted to 754 ± 55.2 fluorescence intensity with RBPMS; 1220 ± 41.8 fluorescence intensity with TRA2B; 364 ± 21 fluorescence intensity in the experiment with SFRS12; 1850 ± 54 fluorescence intensity with RBMXL3; 331 ± 55.6 fluorescence intensity in the experiment with ROD1(3-4); 38.8 ± 3.2 fluorescence intensity with PSPC1. For the same sequence, the binding signal with TDRD10 came out at 85.7 ± 8.76 fluorescence intensity; with MASK-BP3 it was 50.1 ± 3.32 fluorescence intensity; with TRA2A it was 230 ± 12.5 fluorescence intensity; with SFRS7, 2902 ± 20.8 fluorescence intensity; with snRNP 70, 899.9 ± 8.8 fluorescence intensity; with SRRP35 it was 735 ± 23.2 fluorescence intensity. In addition, the binding signal with RDBP came out at 47.7 ± 4.8 fluorescence intensity.
